The supplement of paper PMC8975748
Where a name gives a salt, the structure may show the parent alone.

System: Saccharomyces cerevisiae BY4741 SeMeCo community
Assay: z-score of subpopulation abundance vs DMSO median, subpopulation auxotrophic for UM; higher = larger share of this subpopulation than in DMSO controls
Conditions: 10 µM; 24 h; SM minimal medium; subpopulation (auxotrophy): UM
Method in brief: (§1)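 Four plasmids, each restoring a single auxotrophy and encoding a distinct fluorescent protein, were carried by a Saccharomyces cerevisiae BY4741 community. After overnight growth to OD600 1.0 and dilution to 0.3, 70 µl per well was grown for 24 h in minimal SM medium on 384-well plates acoustically predosed with library drugs at 10 µM final. Following paraformaldehyde fixation, automated confocal microscopy was used, with single-auxotroph fluorescent strains defining thresholds and autofluorescence correction. Subpopulation abundance was then scored as a z-score against the vehicle-well median.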

| Compound | z-score of subpopulation abundance |
| --- | --- |
| NC(=O)N1c2ccccc2CC(=O)c2ccccc21 [Oxcarbazepine] | 0.07 |
| CC(=O)OCC1=C(C(=O)O)N2C(=O)[C@@H](NC(=O)CSc3ccncc3)[C@H]2SC1 [Cephapirin Benzathine] | -0.24 |
| OCc1ccccc1O[C@@H]1O[C@H](CO)[C@@H](O)[C@H](O)[C@H]1O [Salicin] | -0.29 |
| O=C(CCCN1CCC(O)(c2ccc(Cl)cc2)CC1)c1ccc(F)cc1 [Haloperidol] | -0.69 |
| COc1cc(O)c(C(=O)Nc2nc(C(=O)NCCN(C(C)C)C(C)C)cs2)cc1OC [Acotiamide] | 0.28 |
| O=C(c1ccccc1)c1ccc2n1CCC2C(=O)O (stereo unspecified) [Ketorolac] | -1.16 |
| CC[C@H]1OC(=O)[C@H](C)[C@@H](O[C@H]2C[C@@](C)(OC)[C@@H](O)[C@H](C)O2)[C@H](C)[C@@H](O[C@@H]2O[C@H](C)C[C@H](N(C)C)[C@H]2O)[C@](C)(O)C[C@@H](C)[C@@H]2N[C@@H](COCCOC)O[C@H]([C@H]2C)[C@]1(C)O [Dirithromycin] | -0.05 |
| C#CCC(Cc1cnc2nc(N)nc(N)c2n1)c1ccc(C(=O)N[C@@H](CCC(=O)O)C(=O)O)cc1 (stereo partly specified) [Pralatrexate] | -5.43 |
| NNc1nncc2ccccc12 [Hydralazine HCl] | 0.37 |
| COc1cccc2c1C(=O)c1c(O)c3c(c(O)c1C2=O)CC(O)(C(=O)CO)CC3OC1CC(N)C(O)C(C)O1 (stereo unspecified) [Doxorubicin (Adriamycin) HCl] | 0.38 |
| CCN1CCCC1CNC(=O)c1cc(S(N)(=O)=O)ccc1OC (stereo unspecified) [Sulpiride] | -0.33 |
| CCCCC(F)(F)[C@@]1(O)CC[C@H]2[C@@H](CC(=O)[C@@H]2CCCCCCC(=O)O)O1 [Lubiprostone] | -0.29 |
| CCCN[C@H]1CCc2nc(N)sc2C1 [Pramipexole] | 0.05 |
| COc1ccc2[nH]c([S+]([O-])Cc3ncc(C)c(OC)c3C)nc2c1 (stereo unspecified) [Omeprazole Sodium] | -1.63 |
| C#C[C@]1(OC(C)=O)CC[C@H]2[C@@H]3CCC4=C[C@@H](OC(C)=O)CC[C@@H]4[C@H]3CC[C@@]21C [Ethynodiol diacetate] | -0.32 |
| Cc1ccccc1C(OCCN(C)C)c1ccccc1 (stereo unspecified) [Orphenadrine Citrate] | 0.14 |

| Compound | z-score of subpopulation abundance |
| --- | --- |
| CCOc1cc(N)c([N+](=O)[O-])cc1C(=O)NC1CCN(CC2CC=CCC2)CC1 (stereo unspecified) [Cinitapride Hydrogen Tartrate] | 1.35 |
| CC1(C)[C@H](C(=O)O)N2C(=O)C[C@H]2S1(=O)=O [Sulbactam sodium] | 1.22 |
| CCc1cc(C(N)=S)ccn1 [Ethionamide] | 0.25 |
| Clc1ccc(C(Cn2ccnc2)OCc2c(Cl)cccc2Cl)c(Cl)c1 (stereo unspecified) [Isoconazole nitrate] | 5.43 |
| CCCCCCCCN=C(N)NC(N)=NCc1ccc(Cl)c(Cl)c1 [Olanexidine Hydrochloride semihydrate] | 12.2 |
| Nc1nc(N)nc(-c2cc(Cl)ccc2Cl)n1 [Irsogladine] | -1.92 |
| NC(=O)c1ncn([C@@H]2O[C@H](CO)[C@@H](O)[C@H]2O)n1 [Ribavirin] | 0.53 |
| CC1(C)S[C@@H]2[C@H](NC(=O)[C@H](N)c3ccccc3)C(=O)N2[C@H]1C(=O)OCOC(=O)[C@@H]1N2C(=O)C[C@H]2S(=O)(=O)C1(C)C [Sultamicillin] | 0.83 |
| CN1C2CCCC1CC(NC(=O)c1nn(C)c3ccccc13)C2 (stereo unspecified) [Granisetron] | 0.55 |
| CCc1c2c(nc3ccc(OC(=O)N4CCC(N5CCCCC5)CC4)cc13)-c1cc3c(c(=O)n1C2)COC(=O)[C@]3(O)CC [Irinotecan HCl Trihydrate] | -0.07 |
| Cc1[nH]c(=O)c(C#N)cc1-c1ccncc1 [Milrinone] | -0.1 |
| C[C@@H](O)[C@H]1C(=O)N2C(C(=O)O)=C(S[C@@H]3CN[C@H](C(=O)Nc4cccc(C(=O)O)c4)C3)[C@H](C)[C@H]12 [Ertapenem sodium] | 0.16 |
| CN(C)CCc1c[nH]c2ccc(C[C@H]3COC(=O)N3)cc12 [Zolmitriptan] | -0.65 |
| Clc1ccc(C(Cn2ccnc2)OCc2ccsc2Cl)c(Cl)c1 (stereo unspecified) [Tioconazole] | 8.69 |
| CN1CCOC(c2ccccc2)c2ccccc2C1 (stereo unspecified) [Nefopam HCl] | 0.37 |
| C[C@]1(Cn2ccnn2)[C@H](C(=O)O)N2C(=O)C[C@H]2S1(=O)=O [Tazobactam] | 0.66 |

System: Saccharomyces cerevisiae BY4741 SeMeCo community
Assay: z-score of subpopulation abundance vs DMSO median, subpopulation auxotrophic for HL; higher = larger share of this subpopulation than in DMSO controls
Conditions: 10 µM; 24 h; SM minimal medium; subpopulation (auxotrophy): HL
Method in brief: as §1

| Compound | z-score of subpopulation abundance |
| --- | --- |
| NC(=O)N1c2ccccc2CC(=O)c2ccccc21 [Oxcarbazepine] | -0.1 |
| CC(=O)OCC1=C(C(=O)O)N2C(=O)[C@@H](NC(=O)CSc3ccncc3)[C@H]2SC1 [Cephapirin Benzathine] | 0.48 |
| COc1ccc(C[C@H](N)C(=O)N[C@H]2[C@@H](O)[C@H](n3cnc4c(N(C)C)ncnc43)O[C@@H]2CO)cc1 [Puromycin 2HCl] | -0.16 |
| OCc1ccccc1O[C@@H]1O[C@H](CO)[C@@H](O)[C@H](O)[C@H]1O [Salicin] | -0.58 |
| O=C(CCCN1CCC(O)(c2ccc(Cl)cc2)CC1)c1ccc(F)cc1 [Haloperidol] | 0.01 |
| COc1cc(O)c(C(=O)Nc2nc(C(=O)NCCN(C(C)C)C(C)C)cs2)cc1OC [Acotiamide] | 1.99 |
| CC(=O)OCC(CCn1cnc2cnc(N)nc21)COC(C)=O [Famciclovir] | 0.32 |
| O=C(c1ccccc1)c1ccc2n1CCC2C(=O)O (stereo unspecified) [Ketorolac] | 0.33 |
| CC[C@H]1OC(=O)[C@H](C)[C@@H](O[C@H]2C[C@@](C)(OC)[C@@H](O)[C@H](C)O2)[C@H](C)[C@@H](O[C@@H]2O[C@H](C)C[C@H](N(C)C)[C@H]2O)[C@](C)(O)C[C@@H](C)[C@@H]2N[C@@H](COCCOC)O[C@H]([C@H]2C)[C@]1(C)O [Dirithromycin] | -0.09 |
| C#CCC(Cc1cnc2nc(N)nc(N)c2n1)c1ccc(C(=O)N[C@@H](CCC(=O)O)C(=O)O)cc1 (stereo partly specified) [Pralatrexate] | 4.02 |
| NNc1nncc2ccccc12 [Hydralazine HCl] | -0.59 |
| COc1cccc2c1C(=O)c1c(O)c3c(c(O)c1C2=O)CC(O)(C(=O)CO)CC3OC1CC(N)C(O)C(C)O1 (stereo unspecified) [Doxorubicin (Adriamycin) HCl] | 2.67 |
| CCN1CCCC1CNC(=O)c1cc(S(N)(=O)=O)ccc1OC (stereo unspecified) [Sulpiride] | -0.63 |
| CCCN[C@H]1CCc2nc(N)sc2C1 [Pramipexole] | 0.63 |
| Cc1c(Nc2ncccc2C(=O)O)cccc1C(F)(F)F [Flunixin Meglumin] | -0.74 |
| COc1ccc2[nH]c([S+]([O-])Cc3ncc(C)c(OC)c3C)nc2c1 (stereo unspecified) [Omeprazole Sodium] | 0.77 |
| CO[C@H]1C[C@@H]2CC[C@@H](C)[C@@](O)(O2)C(=O)C(=O)N2CCCC[C@H]2C(=O)O[C@H]([C@H](C)C[C@@H]2CC[C@@H](OP(C)(C)=O)[C@H](OC)C2)CC(=O)[C@H](C)/C=C(\C)[C@@H](O)[C@@H](OC)C(=O)[C@H](C)C[C@H](C)/C=C/C=C/C=C/1C [Ridaforolimus (Deforolimus, MK-8669)] | 13.8 |

| Compound | z-score of subpopulation abundance |
| --- | --- |
| Cc1ccccc1C(OCCN(C)C)c1ccccc1 (stereo unspecified) [Orphenadrine Citrate] | -1.07 |
| CCOc1cc(N)c([N+](=O)[O-])cc1C(=O)NC1CCN(CC2CC=CCC2)CC1 (stereo unspecified) [Cinitapride Hydrogen Tartrate] | -0.01 |
| Cc1onc(-c2ccccc2)c1-c1ccc(S(N)(=O)=O)cc1 [Valdecoxib] | -0.64 |
| COc1ccc(Cc2cnc(N)nc2N)cc1OC [Diaveridine] | -0.33 |
| CC1(C)[C@H](C(=O)O)N2C(=O)C[C@H]2S1(=O)=O [Sulbactam sodium] | 0.14 |
| CCc1cc(C(N)=S)ccn1 [Ethionamide] | -0.03 |
| O=C(O)c1cc(=O)c2c(OCC(O)COc3cccc4oc(C(=O)O)cc(=O)c34)cccc2o1 [Disodium Cromoglycate] | -1.3 |
| NC(=O)c1ncn([C@@H]2O[C@H](CO)[C@@H](O)[C@H]2O)n1 [Ribavirin] | -0.89 |
| CC1(C)S[C@@H]2[C@H](NC(=O)[C@H](N)c3ccccc3)C(=O)N2[C@H]1C(=O)OCOC(=O)[C@@H]1N2C(=O)C[C@H]2S(=O)(=O)C1(C)C [Sultamicillin] | 2.28 |
| CN1C2CCCC1CC(NC(=O)c1nn(C)c3ccccc13)C2 (stereo unspecified) [Granisetron] | -1.17 |
| CCC[C@@H]1C[C@@H](C(=O)N[C@@H]([C@H]2O[C@H](SC)[C@H](O)[C@@H](O)[C@H]2O)[C@@H](C)O)N(C)C1 [Lincomycin HCl] | -0.34 |
| CCc1c2c(nc3ccc(OC(=O)N4CCC(N5CCCCC5)CC4)cc13)-c1cc3c(c(=O)n1C2)COC(=O)[C@]3(O)CC [Irinotecan HCl Trihydrate] | 0.06 |
| Cc1[nH]c(=O)c(C#N)cc1-c1ccncc1 [Milrinone] | -0.41 |
| C[C@@H](O)[C@H]1C(=O)N2C(C(=O)O)=C(S[C@@H]3CN[C@H](C(=O)Nc4cccc(C(=O)O)c4)C3)[C@H](C)[C@H]12 [Ertapenem sodium] | 0.1 |
| CN(C)CCc1c[nH]c2ccc(C[C@H]3COC(=O)N3)cc12 [Zolmitriptan] | 0.28 |
| Clc1ccc(C(Cn2ccnc2)OCc2ccsc2Cl)c(Cl)c1 (stereo unspecified) [Tioconazole] | 6.06 |
| CN1CCOC(c2ccccc2)c2ccccc2C1 (stereo unspecified) [Nefopam HCl] | -0.63 |
